Assay results published in PubChem BioAssay.
Activity calls are given as the source filed them. How the calls were made is not given here.

experiment: inhibition of Brca1/Bard1 split-luciferase complementation, confirmation, counter-screen for Mdm2/MdmX interaction inhibitor project, luminescence, single concentration (AID 504668); conditions: Brca1/Bard1 bimolecular luciferase complementation counterscreen, at 8 µM, active compounds read high

Row | SMILES | inhibition
1 | Cc1cc(C)cc(OCc2nc3ncc(Br)cc3[nH]2)c1 | 30.8% (active)
2 | COc1cc(/C=C2\CC/C(=C\c3cc(OC)c(O)c(OC)c3)C2=O)cc(OC)c1O | 25.6% (active)
3 | CCCC(=O)NC(c1ccco1)c1cc(Cl)c2cccnc2c1O (stereo not given) | 23.3% (active)
4 | COc1ccc(/C=C2/SC(=S)N(CCCC(=O)N3CCN(C)CC3)C2=O)cc1 | 31.7% (active)
5 | O=C1[C@H]2[C@@H](c3ccc(F)cc3)N3C(=O)N(c4ccc(Br)cc4)C(=O)[C@@]3(Cc3ccccc3)[C@H]2C(=O)N1C1CCCCC1 | 26.6% (active)
6 | COC(=O)[C@@]1(Cc2ccccc2)[C@H]2C(=O)N(Cc3ccccc3)C(=O)[C@H]2[C@H]2CN=C(SCc3ccc(C#N)cc3)N21 | 28.4% (active)
7 | O=C(CCCN1C(=O)/C(=C\c2ccco2)SC1=S)Nc1cccc2ccccc12 | 28.5% (active)
8 | O=c1nc(Nc2ccc(OCc3ccccc3)cc2)sc2ncccc12 | 23.4% (active)
9 | O=C(NN=C(c1ccccc1)c1ccccn1)c1ccccc1 | 27.4% (active)
10 | O=c1c2ccccc2nc(/C=C/c2cc(Br)ccc2O)n1CCCO | 26.6% (active)
11 | COc1ccc2[nH]c(C(=O)N/N=C/c3ccc(O)cc3O)cc2c1 | 31.2% (active)
12 | Cc1c(Cl)cccc1N/C(SCC(=O)N1CCCCCC1)=C(/C#N)c1nc2ccccc2s1 | 36% (active)
13 | CCCCC(=O)NC(c1ccc(N(C)C)cc1)c1ccc2cccnc2c1O (stereo not given) | 23.7% (active)
14 | CC(=O)c1sc(NC(=O)C2(F)C(F)(F)C(F)(F)C(F)(F)C(F)(F)C2(F)F)nc1C | 28.7% (active)
15 | COc1ccc(C(=O)N/N=C/c2cc(Br)ccc2O)cc1OC | 29.6% (active)
16 | CCOC(=O)c1sc(NC(=O)Nc2cccc(Cl)c2)cc1C | 34.4% (active)
17 | O=C(/C=C/c1ccccc1)NC(NC(=S)Nc1cc(Cl)ccc1Cl)C(Cl)(Cl)Cl (stereo not given) | 31.2% (active)
18 | O=C1N(c2ccccc2)C[C@@H]2C[C@@H](c3cc4ccccc4o3)N3CCC[C@@]123 | 35.1% (active)
19 | CCOc1ccc2[nH]c3c(N4CCc5ccccc5C4)ncnc3c2c1 | 35.8% (active)
20 | CCn1c(C)cc(C(=O)CN2C(=O)c3ccccc3S2(=O)=O)c1C | 23.2% (active)

Row | SMILES | inhibition
21 | CCc1ccc(S(=O)(=O)/N=C2\C=C(Nc3ccc(C(=O)O)cc3)C(=O)c3ccccc32)cc1 | 33.2% (active)
22 | CCOc1cccc2sc(NC(=O)CCS(=O)(=O)c3ccccc3)nc12 | 35.4% (active)
23 | O=C(Nc1cc(Cl)ccc1O)c1snnc1-c1ccccc1 | 23% (active)
24 | CC(=O)c1ccc(NC(=O)c2cc(CC(C)C)nc3ccccc23)cc1 | 33.6% (active)
25 | Cc1cc(NC(=O)c2ccc(F)cc2F)n(-c2nc3ccccc3[nH]2)n1 | 29.6% (active)
26 | O=C(N/N=C/c1cc(Br)cc(Br)c1O)c1cccc(S(=O)(=O)N2CCOCC2)c1 | 29.6% (active)
27 | Cc1cc(C)nc(SCc2ccc(C(=O)N/N=C/c3cccc(O)c3O)cc2)n1 | 35.2% (active)
28 | N=c1c2c(-c3ccccc3)c(-c3ccccc3)n(Cc3ccco3)c2ncn1Cc1ccccc1 | 23% (active)
29 | CCOc1ccc(CN2CCN(CC(O)Cn3c4ccccc4c4ccccc43)CC2)cc1 (stereo not given) | 35.8% (active)
30 | COc1cc(NS(=O)(=O)c2ccc(N/C=C(\C#N)c3nc4cc(Cl)ccc4o3)cc2)nc(OC)n1 | 35.2% (active)
31 | CC(C)(C)C(=O)NC(=S)NNC(=O)c1ccc(-c2ccccc2)cc1 | 28.9% (active)
32 | CCN(CC)C(=O)C1CCCc2c1[nH]c1ccc(Cl)cc21 (stereo not given) | 34.6% (active)
33 | O=C(CCN1C(=O)/C(=C/c2ccccc2F)SC1=S)NCCc1ccc(O)cc1 | 33% (active)
34 | O=Cc1[nH]c2ccccc2c1N(C(=O)CCl)c1ccc([N+](=O)[O-])cc1 | 25.5% (active)
35 | COc1ccccc1-c1cc(C(F)(F)F)nc(S(=O)(=O)CCCC(=O)Nc2cc(C)on2)n1 | 32.8% (active)
36 | CS(=O)(=O)Nc1ccccc1C(=O)Nc1cc(Cl)cc(Cl)c1 | 28.3% (active)
37 | O=C(N/N=C\c1c(O)ccc2ccccc12)c1ccc(O)cc1 | 31.7% (active)
38 | Oc1ccc(N=Nc2ccc3c(c2)OCCO3)c2ncccc12 | 26.2% (active)
39 | CN1CCN(c2cc(N3CCN(C(=O)c4ccco4)CC3)c3c4c(onc24)-c2ccccc2C3=O)CC1 | 24.3% (active)
40 | O=C(Cc1ccccc1)N/N=C/c1cc(Br)cc(Cl)c1O | 29.2% (active)
